Assay outcomes: PubChem, National Center for Advancing Translational Sciences (NCATS)
TDP1 cell CPT: qHTS for Inhibitors of human tyrosyl-DNA phosphodiesterase 1 (TDP1): qHTS in cells in presence of CPT; 420,000 compounds, 12% hits; Potency, µM (doses to about 46.2 µM), for the others: at the highest dose activity change, negative = growth inhibition, actives largely listed as inhibitors; chicken DT40 Tdp1-/-;hTDP1 cells + 20 nM CPT, ATP luminescence, 48 h; note: potency is the fitted concentration of half-maximal effect; % is set by controls: 0 for no effect and ±100 for the full control effect; nearly all actives have a fitted effect of over 55% in size
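Chicken DT40 Tdp1-/- cells stably complemented with human TDP1 were seeded at 400 cells/well in medium containing 20 nM camptothecin, exposed to pin-transferred compounds, and grown at 37 °C for at least 48 hr. Viability was read as ATP luminescence.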
HepG2 tox: qHTS for Inhibitors of TGF-b: Cytotox Counterscreen; HepG2 CAGA-GFP viability, ATP luminescence, 18 h; Potency, µM (top dose mostly 46.1 µM), for the others: top-dose activity change, negative = cytotoxicity, actives largely listed as cytotoxic; 410,000 compounds, 0.76% hits; note: potency is the fitted concentration of half-maximal effect
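CellTiter-Glo luminescence gave cytotoxicity after 18 hours at 37 degrees C. The cells were HepG2 CAGA-GFP in 1% FBS DMEM, stimulated with 500 pg/mL TGF-beta after compound addition. %Activity was normalised to no-cell wells (complete cell-killing) and DMSO (no toxicity), and curves were fitted and classified.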
TDP1 block: qHTS Assay for Inhibitors of Tyrosyl-DNA Phosphodiesterase (TDP1); recombinant TDP1, AlphaScreen DNA substrate cleavage; Potency, µM (series often up to 130 µM), inactives show top-dose activity change, negative = inhibition, most hits filed as inhibitors; 350,000 compounds, 0.28% hits; note: potency is the fitted concentration of half-maximal effect; % is set by controls: 0 for no effect and ±100 for the full control effect; nearly all actives have a fitted effect of over 40% in size
Target sequence (Q9NUW8 whole entry, looked up): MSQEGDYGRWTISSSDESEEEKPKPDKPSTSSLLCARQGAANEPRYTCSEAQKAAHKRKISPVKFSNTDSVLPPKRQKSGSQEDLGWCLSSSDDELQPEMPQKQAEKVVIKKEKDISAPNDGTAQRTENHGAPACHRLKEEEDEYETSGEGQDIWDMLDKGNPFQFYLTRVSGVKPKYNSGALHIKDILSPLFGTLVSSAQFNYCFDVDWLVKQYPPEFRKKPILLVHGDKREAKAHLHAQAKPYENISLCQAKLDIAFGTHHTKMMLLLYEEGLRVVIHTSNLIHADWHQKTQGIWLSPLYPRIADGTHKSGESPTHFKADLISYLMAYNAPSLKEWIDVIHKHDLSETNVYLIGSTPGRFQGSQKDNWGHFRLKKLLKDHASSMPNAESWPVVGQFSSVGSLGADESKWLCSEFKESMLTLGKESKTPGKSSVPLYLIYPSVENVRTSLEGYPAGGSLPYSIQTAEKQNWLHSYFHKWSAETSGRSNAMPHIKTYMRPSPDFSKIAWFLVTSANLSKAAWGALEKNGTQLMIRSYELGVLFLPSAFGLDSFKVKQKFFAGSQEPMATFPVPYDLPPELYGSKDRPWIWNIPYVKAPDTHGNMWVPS
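Recombinant human Tdp1 (E. coli-expressed, 1 nM final) preincubated with compounds 15 min at room temperature, then 5'-biotin/3'-phosphotyrosine-FITC DNA substrate (15 nM final) added for 5 min. AlphaScreen beads (10 ug/ml final) added 10 min; cleavage lowers signal.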
DT40 TDP1 no CPT: qHTS for Inhibitors of human tyrosyl-DNA phosphodiesterase 1 (TDP1): qHTS in cells in absence of CPT; DT40 Tdp1-/- hTDP1 cells, no CPT, ATP luminescence, 48 h; 420,000 compounds, 15% hits; Potency, µM (titrated, usually from 46.2 µM), for inactives: top-dose activity change, negative = growth inhibition, most hits filed as inhibitors; note: potency is the fitted concentration of half-maximal effect; % is set by controls: 0 for no effect and ±100 for the full control effect; nearly all actives have a fitted effect of over 55% in size
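No-CPT arm: Tdp1-/-;hTDP1 DT40 cells (400/well) plus compounds, incubated ≥48 hr at 37 °C. Readout CellTiter-Glo luminescence.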
IL1B secr inh: qHTS for Inhibitors of Inflammasome Signaling: IL-1-beta AlphaLISA Primary Screen; THP-1 LPS/ATP IL-1B secretion, AlphaLISA, 16 h; stronger effect = lower value; activity change, % at 57.5 µM; 360,000 compounds, 4.7% hits; AID 743279, 2014; in the data active = activity change below about -50%; inconclusive = mostly about -30% to -49%; note: % is set by controls: 0 for no effect and ±100 for the full control effect
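THP-1 cells pretreated 1 hr with compounds (up to 57.5 uM final), then stimulated with LPS (250 ng/mL final) plus ATP (1.25 mM final); secreted IL-1B measured by AlphaLISA after 16 hr, decreased signal indicating inhibition.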
TGFb inhibitor: qHTS for Inhibitors of TGF-b. 410,000 compounds, 1.2% hits. HepG2 CAGA-GFP TGF-b/SMAD3 reporter, GFP fluorescence, 18 h; TGF-beta stimulated, 500 pg/mL final. Potency, µM (highest dose often 46.1 µM), for the others: at the top dose activity, negative = inhibition, actives largely listed as inhibitors. AID 588855, 2011; note: potency is the fitted concentration of half-maximal effect; % is set by controls: 0 for no effect and ±100 for the full control effect; nearly all actives have a fitted effect of over 65% in size
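TGF-beta reporter screen: HEPG2 CAGA-GFP, 1% FBS, 500 pg/mL TGF-beta final, 18 h; per-cell GFP summed per well; curves fitted and categorized by class.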
Active calls of the source: *; ? = inconclusive; · = no result shown; [ ] = another dose, or the depositor's remark. Compounds with a hit are over-represented: about 19% of the library has one in this group of screens. Unless noted, calls come from the whole dose curve; as a rule, active = well fitted curve in the direction sought with a large enough effect; inconclusive = small, poorly fitted or top-dose-only effect, or another doubt; inactive = no such curve, though single readings can be large; an effect the other way counts as inactive or inconclusive.

SMILES | TDP1 cell CPT | HepG2 tox | TDP1 block | DT40 TDP1 no CPT | IL1B secr inh | TGFb inhibitor
CCOC(=O)/C=C/C(=O)Nc1ccc(Oc2ccccc2)cc1 | ? | -37% | 0% | ? | -73* | ?
Cc1noc2ncnc(N3CCCC(C(=O)NC(C)C)C3)c12 (centres undefined) | -27% | -5% | -6% | ? | · | 0%
COc1ccc(OC)c(CCNC(=O)CC2(CC3=NS(=O)(=O)c4ccccc4N3)CCCC2)c1 | 12µM* | -49% | · | ? | -13 | ?
CNC(=S)N/N=C/c1c(Cl)cccc1Cl | ? | -12% | 1% | ? | -1 | -29%
Cc1ccc(CNC(=O)Cn2ccn(-c3ccc(F)c(F)c3)c(=O)c2=O)cc1 | -8% | -7% | -1% | 6% | · | -2%
CSc1cccc(NC(=O)Cn2ncn3c(cc4ccccc43)c2=O)c1 | -3% | -13% | 4% | ? | · | 0%
Nc1[nH]c(C(=O)c2ccccc2)c(-c2ccc(Cl)cc2)c1C(=O)NCCc1c[nH]c2ccccc12 | ? | · | · | ? | 0 | ·
Cc1cc(C)[n+]2[nH]c(N)c(N=Nc3ccccc3)c2n1 | ? | 13µM* | 7% | 16µM* | -29 | -13%
CCCCCCCCC(=O)N1CCN(c2cc3c(cc2F)c(=O)c(C(=O)O)cn3CC)CC1 | -24% | 5% | · | -15% | 29 | 1%
COc1ccc2c(C)c(CC(=O)NCc3ccccc3Cl)c(=O)oc2c1OC | -14% | -13% | 2% | -5% | · | -12%
CC(C)CNC(=O)COC(=O)c1n[nH]c2ccccc12 | 5% | 7% | 0% | -2% | 15 | 2%
COCCOC(=O)c1[nH]c2c(c1C)C(=O)CC(c1cc(OC)c(OC)c(OC)c1)C2 (centres undefined) | 3.7µM* | -13% | · | 2.9µM* | -21 | -8%
Cc1ccc(CN2CCN(C(=O)c3ccco3)CC2)cc1 | -10% | 0% | 2% | -26% | 7 | -5%
O=S1(=O)N=C(Oc2ccc(Br)cc2)c2ccccc21 | · | · | 2% | · | · | ·
CC(=O)SC(C[N+](=O)[O-])c1cn(C(C)=O)c2ccccc12 (centres undefined) | 4.6µM* | -56% | 7% | 2.9µM* | -82* | ?
CCN(CC)c1cccc(O)c1 | · | · | 6% | · | · | ·
CCOc1ccc(CCN2C(=O)C(=O)N([C@@H](CC(C)C)CN3CCC[C@H]3CN3C(=O)C(=O)NC[C@@H]3CC(C)C)C[C@@H]2Cc2ccccc2)cc1 | ? | · | · | ? | -92* | ·
CCSc1nc(N)nc2c1ncn2C1OC(CO)C(O)C1O (centres undefined) | -18% | -23% | · | -20% | 41 | 5%
COc1ccc(CN2CCCC(C(=O)c3ccc4c(c3)OCO4)C2)c(F)c1 (centres undefined) | -30% | -30% | 7% | ? | 3 | -24%
C=CCNc1nc(-c2sc(NC(=O)C(C)(C)C)nc2C)c(-n2cc(-c3ccccc3)nn2)s1 | 21µM* | · | · | 15µM* | -1 | ·
COc1ccc(CNC(=O)Nc2ccc3c(c2)N(C)C(=O)c2ccccc2S3)cc1 | ? | -32% | 0% | 21µM* | · | -22%
Cc1ccc(NCc2cccn2-c2nnc(N3CCC(C(=O)NCc4ccc(F)cc4)CC3)s2)cc1 | ? | -25% | 8% | 18µM* | · | ·
COc1ccccc1CNC(=O)Cn1c(=O)nc(-c2ccccc2F)c2cc(Cl)ccc21 | ? | 3% | 1% | 6.5µM* | · | 3%
O=C1CC[C@@H](C(=O)NCC2Cc3cc(Cl)cc(-c4ccc5[nH]ccc5c4)c3O2)N1 (some centres undefined) | -4%[9.04 µM] | · | · | -25% | · | ·
Oc1cccc(/C=N/NC(=S)NCCN2CCOCC2)c1O | 7.3µM* | -3% | 5% | 5.8µM* | 119 | -12%
SMILES | TDP1 cell CPT | HepG2 tox | TDP1 block | DT40 TDP1 no CPT | IL1B secr inh | TGFb inhibitor
Cc1cc2[nH]c(=O)c(=O)[nH]c2cc1S(=O)(=O)Nc1cccc(C(F)(F)F)c1 | 1% | -5% | 4% | -1% | · | 1%
CCS(=O)(=O)N1CCC(n2c(C(F)(F)F)nc3cccnc32)CC1 | ? | 2% | 8% | ? | · | 19%
c1nc2ccc(Cc3ccc4nc[nH]c4c3)cc2[nH]1 | -24% | 19% | 5% | ? | -3 | 17%
COC(=O)COc1cccc(NC(=O)c2cc(OC)cc(OC)c2)c1 | 3% | -37% | 2% | -13% | -100* | -13%
COc1ccc(C)cc1NC(=O)c1cc(S(=O)(=O)NC2CCCCCC2)ccc1F | ? | -9% | 0% | ? | · | ?
Cc1cccc(-n2c(SCC(=O)Nc3ccc(C)c(C)c3)nc3n[nH]c(C)c3c2=N)c1 | 10µM* | -26% | 0% | 7.3µM* | · | ?
CC(=O)NS(=O)(=O)c1ccc(NC(=O)CCC(=O)Oc2ccc(C)cc2)cc1 | 3% | 11% | · | 6% | 4 | 15%
O=C(c1ccccc1F)N1CCC2CC1c1cc(N3CCCCC3)ccc12 (centres undefined) | ? | -23% | · | 18µM* | 37 | -16%
COc1cc(C(=O)OCC(=O)Nc2sccc2C(N)=O)cc(OC)c1OC | 4.6µM* | -34% | 2% | 3.7µM* | 78 | 0%
Cc1cccn2c(=O)cc(COc3cccc(NC(=O)c4ccccc4F)c3)nc12 | ? | -10% | -3% | ? | · | -1%
CCOc1ccc(OCCC(=O)OCC(=O)N2CCN(S(=O)(=O)c3ccc(C)cc3)CC2)cc1 | 15µM* | -26% | -9% | 15µM* | -73* | -2%
O=C(c1ccc2c(c1)CCCC2)N1CCN(c2nc3c(F)cccc3s2)CC1 | -26% | 2% | 3% | ? | · | 10%
Cc1ccc(CNC(=O)c2ccc(N3CCC4(CC3)CC(c3ccccc3)=NO4)c(N)c2)cc1 | 2.6µM* | -45% | · | ? | 40 | -9%
NC(=O)CC(NC(=O)c1ccc(Br)cc1)c1ccc(N2CCCCCCC2)c([N+](=O)[O-])c1 (centres undefined) | 21µM* | -59% | · | 10µM* | -29 | ?
COc1cccc(CNS(=O)(=O)c2ccc3c(c2)C(C(C)C)C(=O)N3)c1 (centres undefined) | ? | -14% | 3% | 13µM* | · | -29%
